Test results taken from the supplement of paper PMC9694430.

Tests used:
Assay in all cases: thermal shift delta Tm vs DMSO control; higher = stronger stabilization (binding)
Details in all cases: 12.5 µM; protein concentration 2 µM
LOC_OS01G57100-cb003 = tested on: LOC_OS01G57100-cb003
Method in brief: (§1)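 Rice kinase domain constructs, made in E. coli and purified, were placed in 96-well plates at 2 μM in 19.5 μl of 100 mM potassium phosphate pH 7.5, 150 mM NaCl, 10% glycerol and 5 × SYPRO Orange, with compound in DMSO. A temperature ramp from 25°C to 95°C at 0.05°C/s was used for differential scanning fluorimetry. The melting temperature shift is a triplicate mean compared with DMSO-only protein, derived from Boltzmann fits.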

LOC_OS01G60330-cb001 = tested on: LOC_OS01G60330-cb001
Method in brief: as §1

LOC_OS01G60700-cb002 = tested on: LOC_OS01G60700-cb002
Method in brief: as §1

LOC_OS01G63280-cb003 = tested on: LOC_OS01G63280-cb003
Method in brief: as §1

LOC_OS01G67340-cb003 = tested on: LOC_OS01G67340-cb003
Method in brief: as §1

LOC_OS01G70970-cb002 = tested on: LOC_OS01G70970-cb002
Method in brief: as §1

LOC_OS02G07810-cb001 = tested on: LOC_OS02G07810-cb001
Method in brief: as §1

LOC_OS02G08530-cb003 = tested on: LOC_OS02G08530-cb003
Method in brief: as §1

LOC_OS02G14120-cb001 = tested on: LOC_OS02G14120-cb001
Method in brief: as §1

LOC_OS02G17970-cb001 = tested on: LOC_OS02G17970-cb001
Method in brief: as §1

LOC_OS02G45750-cb003 = tested on: LOC_OS02G45750-cb003
Method in brief: as §1

LOC_OS02G54510-cb004 = tested on: LOC_OS02G54510-cb004
Method in brief: as §1

LOC_OS03G04050-cb001 = tested on: LOC_OS03G04050-cb001
Method in brief: as §1

LOC_OS03G12390-cb001 = tested on: LOC_OS03G12390-cb001
Method in brief: as §1

LOC_OS03G27990-cb004 = tested on: LOC_OS03G27990-cb004
Method in brief: as §1

LOC_OS03G50450-cb001 = tested on: LOC_OS03G50450-cb001
Method in brief: as §1

LOC_OS03G50810-cb003 = tested on: LOC_OS03G50810-cb003
Method in brief: as §1

LOC_OS04G35114-cb001 = tested on: LOC_OS04G35114-cb001
Method in brief: as §1

LOC_OS04G38480-cb003 = tested on: T1, LOC_OS04G38480-cb003
T1 sequence (whole entry): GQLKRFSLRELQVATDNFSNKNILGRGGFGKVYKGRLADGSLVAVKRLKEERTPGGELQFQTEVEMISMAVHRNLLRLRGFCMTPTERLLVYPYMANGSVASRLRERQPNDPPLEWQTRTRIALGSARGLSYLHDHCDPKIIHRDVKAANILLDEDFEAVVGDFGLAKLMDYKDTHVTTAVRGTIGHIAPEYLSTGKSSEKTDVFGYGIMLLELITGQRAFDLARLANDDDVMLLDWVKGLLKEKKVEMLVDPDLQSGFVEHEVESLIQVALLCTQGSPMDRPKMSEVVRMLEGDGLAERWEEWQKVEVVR
Method in brief: as §1

LOC_OS04G41100-cb001 = tested on: T2, LOC_OS04G41100-cb001
T2 sequence (whole entry): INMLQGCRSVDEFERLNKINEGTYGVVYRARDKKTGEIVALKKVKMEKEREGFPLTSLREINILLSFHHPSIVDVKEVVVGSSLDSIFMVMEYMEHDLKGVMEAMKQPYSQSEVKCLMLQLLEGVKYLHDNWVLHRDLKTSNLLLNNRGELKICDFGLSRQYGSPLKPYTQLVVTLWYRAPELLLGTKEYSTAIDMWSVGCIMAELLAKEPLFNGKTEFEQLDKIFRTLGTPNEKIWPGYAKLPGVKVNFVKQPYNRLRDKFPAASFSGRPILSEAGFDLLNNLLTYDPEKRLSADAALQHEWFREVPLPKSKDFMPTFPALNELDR
Method in brief: as §1
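Also: purified Escherichia coli-expressed rice kinase domain construct.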

SMILES	thermal shift delta Tm (LOC_OS01G57100-cb003)	thermal shift delta Tm (LOC_OS01G60330-cb001)	thermal shift delta Tm (LOC_OS01G60700-cb002)	thermal shift delta Tm (LOC_OS01G63280-cb003)	thermal shift delta Tm (LOC_OS01G67340-cb003)	thermal shift delta Tm (LOC_OS01G70970-cb002)	thermal shift delta Tm (LOC_OS02G07810-cb001)	thermal shift delta Tm (LOC_OS02G08530-cb003)	thermal shift delta Tm (LOC_OS02G14120-cb001)	thermal shift delta Tm (LOC_OS02G17970-cb001)	thermal shift delta Tm (LOC_OS02G45750-cb003)	thermal shift delta Tm (LOC_OS02G54510-cb004)	thermal shift delta Tm (LOC_OS03G04050-cb001)	thermal shift delta Tm (LOC_OS03G12390-cb001)	thermal shift delta Tm (LOC_OS03G27990-cb004)	thermal shift delta Tm (LOC_OS03G50450-cb001)	thermal shift delta Tm (LOC_OS03G50810-cb003)	thermal shift delta Tm (LOC_OS04G35114-cb001)	thermal shift delta Tm (LOC_OS04G38480-cb003)	thermal shift delta Tm (LOC_OS04G41100-cb001)
Cc1cc2c(F)c(Oc3ncnn4cc(OC[C@@H](C)O)c(C)c34)ccc2[nH]1	0.81 °C	1.36 °C	0.76 °C	1.5 °C	-0.11 °C	0.52 °C	0.7 °C	1.17 °C	1.77 °C	0.7 °C	1.84 °C	-0.24 °C	0.46 °C	-0.04 °C	1.01 °C	0.21 °C	0.22 °C	5.26 °C	1.05 °C	0.62 °C
CN(c1ccccc1CNc1nc(Nc2ccc3c(c2)CC(=O)N3)ncc1C(F)(F)F)S(C)(=O)=O	2.5 °C	2.26 °C	1.26 °C	6.35 °C	3.07 °C	9.4 °C	1.12 °C	2.68 °C	8.26 °C	0.68 °C	11.6 °C	1.85 °C	0.4 °C	6.91 °C	2.93 °C	3.16 °C	5.31 °C	5.87 °C	3.54 °C	2.86 °C
CCC[C@H](NC(=O)/C(C#N)=C/c1cccc(Br)n1)c1ccccc1 [Degrasyn (WP1130)]	5.82 °C	0.61 °C	1.12 °C	-5.45 °C	-3.27 °C	0.17 °C	0.68 °C	-0.39 °C	-1.56 °C	4.33 °C	-2.36 °C	-1.29 °C	0.2 °C	-5.26 °C	-3.68 °C	-0.35 °C	-2.71 °C	-2.87 °C	1.05 °C	-0.61 °C
OCCn1cc(-c2cnc3nnn(Cc4ccc5ncccc5c4)c3n2)cn1	0.41 °C	0.74 °C	0.46 °C	0.3 °C	-0.64 °C	0.28 °C	0.2 °C	0.45 °C	-0.27 °C	0.49 °C	0.63 °C	0.54 °C	0.84 °C	-0.07 °C	0.33 °C	0.8 °C	0.22 °C	0.87 °C	-0.51 °C	0.57 °C
CC(=O)Nc1nc(C)c(-c2ccc(Cl)c(S(=O)(=O)NCCO)c2)s1	1.34 °C	1.21 °C	0.76 °C	0.53 °C	0.18 °C	0.09 °C	1.61 °C	0.77 °C	1.19 °C	0.97 °C	1.06 °C	0.31 °C	0.56 °C	0.64 °C	0.19 °C	0.73 °C	0.75 °C	1.53 °C	0.78 °C	0.77 °C
CCN(CC)CCCC(C)Nc1nc(C)cc(Nc2ccc3nc(C)cc(N)c3c2)n1 (stereo not given)	1.43 °C	0.65 °C	0.91 °C	0.28 °C	0.08 °C	0.16 °C	-0.06 °C	0.57 °C	0.93 °C	0.8 °C	1.05 °C	0.18 °C	0.55 °C	-0.21 °C	0.33 °C	0.59 °C	0.25 °C	0.62 °C	0.87 °C	0.23 °C
